SMN2 splice up: SMN2 splice variant enhancement; HEK293 SMN2-luciferase splicing reporter, luminescence, 30-36 h; Potency, µM (doses to about 46.1 µM), for the others: at the highest dose activity change, positive = activation, hits mostly activators; hit rate 2.8% among 210,000; also: % of control where 0% means no effect; nearly all actives have a fitted effect of over 55% in size
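qHTS luciferase splicing reporter: luminescence rises when SMN2 exon 7 is included in transfected HEK293 cells. Compound exposure lasted 30-36 h at 37C, with 4.5 mM final sodium butyrate as control, followed by a ONE-Glo read.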
ELG1 repair inh: ELG1-dependent DNA repair inhibition; HEK293T ELG1-luciferase reporter, luminescence, 16 h; DNA damage induced by 5-fluorouridine; Potency, µM (doses to about 46.1 µM), for inactives: top-dose activity change, negative = inhibition, hits mostly inhibitors; hit rate 2.3% among 330,000; AID 504467; also: % is scaled to controls: 0 for no effect and ±100 for the full control effect; nearly all actives have a fitted effect of over 55% in size
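In this reporter screen, reduction of luminescence relative to DMSO vehicle indicated activity. Compounds and 5-fluorouridine were added together to 2,000 cells per well, incubated for 16 hr at 37 °C, then developed with ONE-Glo.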
Rab9 promoter act: Rab9 promoter activation; Potency, µM (doses to about 9.22 µM), inactives show top-dose activation, negative = inhibition, hits mostly activators; hit rate 2.8% among 320,000; Huh7 Rab9 promoter-luciferase reporter, luminescence, 24 h; also: % of control where 0% means no effect; nearly all actives have a fitted effect of over 60% in size
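Rab9 promoter-driven luciferase in stably transfected Huh7 cells; 1500 cells/well rested 2 h, exposed to compound in DMSO for 24 h at 37 °C, 5% CO2. Luminescence read 10 min after adding luciferase reagent at ambient temperature.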
NPC1 promoter act: activates the NPC1 promoter. hit rate 2.4% among 320,000. Potency, µM (highest dose often 9.22 µM), for the others: at the highest dose activation, hits mostly activators. Huh7 NPC1 promoter luciferase reporter, 24 h; also: % of control where 0% means no effect; nearly all actives have a fitted effect of over 60% in size
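Huh7 reporter cells (NPC1 promoter driving luciferase) are dosed with compound for 24 h at 37 °C, 5% CO2; luciferase detection reagent is then added and luminescence measured after 10 min at ambient temperature.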
ELG1 genotoxic: inducers of genotoxicity in HEK293T ELG1-luciferase cells. HEK293T ELG1-luciferase reporter, luminescence, 16 h. Potency, µM (highest dose often 46 µM), for the others: at the highest dose activity change, positive = activation, actives largely listed as activators. hit rate 1.3% among 330,000; also: % of control where 0% means no effect; nearly all actives have a fitted effect of over 60% in size
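After overnight (16 hr) compound treatment at 37 °C, ELG1-luciferase HEK293T cells were lysed with ONE-Glo; luminescence quantified 30 min later at room temperature.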
FLuc counter: inhibits or activates purified firefly luciferase, miR-21 counter-screen; P08659; purified FLuc, Km substrates, luminescence inhibition; Potency, µM (titrated, usually from 57.5 µM), for inactives: at the highest dose activity change, negative = inhibition, actives largely listed as inhibitors; hit rate 6.9% among 360,000; AID 588342;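 also: plate controls were vehicle for no effect and reference inhibitor for full effect; nearly all actives have a fitted effect of over 55% in size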
Target sequence (P08659 whole entry, looked up): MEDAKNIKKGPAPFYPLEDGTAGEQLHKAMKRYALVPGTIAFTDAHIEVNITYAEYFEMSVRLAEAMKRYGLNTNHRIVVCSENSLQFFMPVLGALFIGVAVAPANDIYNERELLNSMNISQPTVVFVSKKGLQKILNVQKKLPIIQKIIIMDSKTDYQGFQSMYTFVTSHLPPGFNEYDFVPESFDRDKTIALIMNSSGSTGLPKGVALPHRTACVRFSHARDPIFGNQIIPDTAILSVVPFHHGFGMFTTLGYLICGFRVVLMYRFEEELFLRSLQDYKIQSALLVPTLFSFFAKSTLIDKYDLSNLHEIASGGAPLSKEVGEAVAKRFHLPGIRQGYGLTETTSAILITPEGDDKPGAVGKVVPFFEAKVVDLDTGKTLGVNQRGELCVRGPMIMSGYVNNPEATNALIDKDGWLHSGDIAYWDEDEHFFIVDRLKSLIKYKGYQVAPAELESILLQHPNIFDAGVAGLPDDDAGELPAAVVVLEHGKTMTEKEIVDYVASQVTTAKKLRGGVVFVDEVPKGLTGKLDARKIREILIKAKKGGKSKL
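Purified P. pyralis luciferase (10nM final) with 10uM D-luciferin and 10uM ATP (Km levels) in 50mM Tris acetate pH 7.5, 10mM Mg acetate, 0.01% Tween-20, 0.05% BSA; qHTS 6-point titration, ~60 µM downward; luminescence read.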
* hit, by the source's call; [ ] = dose if it differs, or a comment. Rows were chosen to be rich in hits. Some 9.4% of all compounds tested hit in one or more screens of this group. Calls follow the shape of the dose curve; as a rule, active = well fitted curve in the direction sought with a large enough effect; inconclusive = small, poorly fitted or top-dose-only effect, or another doubt; inactive = no such curve, though single readings can be large; an effect the other way counts as inactive or inconclusive. Potency is read from the fitted curve at half-maximal effect.

S=c1[nH]nc(Nc2ccc(Cl)cc2)s1 was read as ELG1 repair inh inconclusive, Rab9 promoter act 7%, NPC1 promoter act 14%, ELG1 genotoxic 4% and FLuc counter inconclusive.
`CC(=O)c1cccc(NC(=O)C2C3C=CC(C4CC34)C2C(=O)O)c1` (centres undefined) gave SMN2 splice up -2%, ELG1 repair inh 5%, Rab9 promoter act -4%, NPC1 promoter act 6%, ELG1 genotoxic -1% and FLuc counter -1%.
Screening O=C(c1cc(-c2ccccc2O)on1)N1CCCCCC1 returned ELG1 repair inh inconclusive, Rab9 promoter act inconclusive, NPC1 promoter act inconclusive, ELG1 genotoxic 23µM* and FLuc counter 11µM*.
Screening CC(C)c1ccc(NC(=O)CSC2=Nc3ccccc3C3=NC(CC(=O)NCc4ccc(F)cc4)C(=O)N23)cc1 (centres undefined) returned FLuc counter -10%.
For Cc1cc(C)cc(NC(=O)C(=O)NCC(c2cccnc2)N2CCc3ccccc3C2)c1 (centres undefined) the results were FLuc counter -2%.
`O=S(=O)(c1cccc(-c2nc3ccccc3s2)c1)N1CCCC1` gave SMN2 splice up -24%, ELG1 repair inh -18%, Rab9 promoter act 15%, NPC1 promoter act 10%, ELG1 genotoxic -5% and FLuc counter 0%[2.3 µM].
CCCCOc1ccc(C2c3c(-c4ccccc4O)n[nH]c3C(=O)N2Cc2ccncc2)cc1OC (centres undefined) was read as SMN2 splice up 0% and FLuc counter -11%.
CCn1c(SCC(=O)Nc2nccs2)nnc1-c1ccc(S(=O)(=O)N2CCCCCC2)cc1 was read as SMN2 splice up -40%, ELG1 repair inh 21µM*, Rab9 promoter act -8%, NPC1 promoter act -3%, ELG1 genotoxic -15% and FLuc counter 4%.
O=c1c2ccccc2cnn1-c1ccc(Cl)nn1 was read as SMN2 splice up -6%, ELG1 repair inh inconclusive, Rab9 promoter act 16%, NPC1 promoter act 11%, ELG1 genotoxic 11% and FLuc counter -19%.
COC(=O)[C@@]1(Cc2ccc(F)cc2)[C@@H]2C(=CC(=O)[C@H]2CC(=O)C(=O)N(C)C)CN1C(=O)c1ccccc1 was read as SMN2 splice up -71%.
Screening Cc1nc(/N=C(\N)NC(=O)c2ccccc2)nc2ccccc12 returned SMN2 splice up 18µM*, ELG1 repair inh inconclusive, Rab9 promoter act inconclusive, NPC1 promoter act 23%, ELG1 genotoxic 5% and FLuc counter inconclusive.
`O=C(C1CCCN(c2ncnc3c2nc2n3CCCCC2)C1)N1CCN(c2cccc(Cl)c2)CC1` (centres undefined) gave ELG1 repair inh 8.2µM*, Rab9 promoter act -2%, NPC1 promoter act -3%, ELG1 genotoxic -4%[9.26 µM] and FLuc counter 1%.
COc1ccc(-c2nnc(-c3ccccc3)o2)cc1OC was read as ELG1 repair inh inconclusive, Rab9 promoter act 1.8µM*, NPC1 promoter act 2.2µM*, ELG1 genotoxic inconclusive and FLuc counter 8.5µM*.
`Oc1ccc(C=Nc2ccc(N3CCOCC3)cc2)c(O)c1` gave SMN2 splice up 4%, ELG1 repair inh -11%, Rab9 promoter act -4%, NPC1 promoter act 11%, ELG1 genotoxic -1% and FLuc counter 17µM*.
Screening COc1cc(NC(=O)c2cc3ccccc3cc2O)c(OC)cc1Cl returned ELG1 repair inh inconclusive, Rab9 promoter act -7%, NPC1 promoter act inconclusive, ELG1 genotoxic -6% and FLuc counter 9.5µM*.
For CC(=O)Nc1nc2ccccc2n1Cc1ccc(Cl)cc1 the results were ELG1 repair inh 13µM*, Rab9 promoter act -1%, NPC1 promoter act -8%, ELG1 genotoxic 7% and FLuc counter 0%.
For Cc1nc(-c2ccccc2)sc1C(=O)O the results were SMN2 splice up inconclusive, ELG1 repair inh inconclusive, Rab9 promoter act 23%, NPC1 promoter act 19%, ELG1 genotoxic 9% and FLuc counter inconclusive.
`CC1(C)CC(=O)c2sc(NC(=O)c3ccco3)nc2C1` gave SMN2 splice up inconclusive, ELG1 repair inh inconclusive, Rab9 promoter act 28%, NPC1 promoter act inconclusive, ELG1 genotoxic 21µM* and FLuc counter 6µM*.
Screening COc1ccc(C(=O)O)c(OC)n1 returned ELG1 repair inh inconclusive, Rab9 promoter act -27%, NPC1 promoter act 12%, ELG1 genotoxic -8% and FLuc counter -2%.
O=C(NCc1cccs1)c1ccc(CSc2nc3cccnc3n2Cc2ccccc2)cc1 was read as FLuc counter -14%.
`COc1ccc2nc(NCN3C(=O)c4ccccc4C3=O)sc2c1` gave SMN2 splice up -5%[9.22 µM].
For COc1cccc(NC(=O)Nc2nccc(C)n2)c1 the results were ELG1 repair inh inconclusive, Rab9 promoter act 0.56µM*, NPC1 promoter act 1.3µM*, ELG1 genotoxic inconclusive and FLuc counter 1.2µM*.
Cc1nc(-c2ccccc2)[nH]c(=O)c1Oc1ccc(Cl)cc1Cl was read as ELG1 repair inh 8.2µM*, Rab9 promoter act 2%, NPC1 promoter act -3%, ELG1 genotoxic -12% and FLuc counter -1%.
Cc1occc1C(=O)N/N=C/c1ccc(Br)s1 was read as ELG1 repair inh inconclusive, Rab9 promoter act 2.8µM*, NPC1 promoter act inconclusive, ELG1 genotoxic inconclusive and FLuc counter 15µM*.
`COc1ccc(C(=O)/C=C/c2ccccc2)cc1` gave SMN2 splice up 21%.
CC(C)(C)c1ccc(NC(=O)COc2ccc(-n3ccnc3)cc2)cc1 was read as ELG1 repair inh inconclusive, Rab9 promoter act -23%, NPC1 promoter act 0%, ELG1 genotoxic -4% and FLuc counter 15µM*.
For CCN(CC)c1ccc(/C=N/N2C(=O)c3ccccc3C2=O)c(O)c1 the results were SMN2 splice up inconclusive, ELG1 repair inh inconclusive, Rab9 promoter act 23%, NPC1 promoter act 21%, ELG1 genotoxic -4% and FLuc counter inconclusive.
Cc1ccc(-n2nc(C(=O)NC(C)C)c(=O)n(C)c2=O)cc1 was read as FLuc counter -1%.
`Cc1nn(CC(=O)NCCCN2CCCC2=O)c(C)c1[N+](=O)[O-]` gave ELG1 repair inh 4% and ELG1 genotoxic 1%.
`COc1cccc(NC(=O)Cn2c(=O)n(Cc3nc(-c4ccccc4)no3)c(=O)c3ccccc32)c1` gave FLuc counter 4%.
For COC(=O)c1ccsc1NC(=O)CN1CCN(c2ccc(F)cc2)CC1 the results were SMN2 splice up -14%, ELG1 repair inh inconclusive, Rab9 promoter act -1%, NPC1 promoter act -1%, ELG1 genotoxic -11% and FLuc counter 3%[2.3 µM].
Screening COc1ccccc1/C=N/N1C(=O)c2cccc3cccc(c23)C1=O returned SMN2 splice up 18%, ELG1 repair inh 5%, Rab9 promoter act -3%, NPC1 promoter act -3%, ELG1 genotoxic 0% and FLuc counter 0%.

Compound activity: PubChem BioAssay, National Center for Advancing Translational Sciences (NCATS)
